Only some compounds are listed: those with a hit (about 15% of all), similar ones and a draw of the others.
HCV inh = HCV inhibition | Huh7.5.1 HCVcc-Cre infection, luciferase reporter, 44 h | Potency, µM (top dose mostly 41.8 µM), inactives show at the highest dose activity change, negative = inhibition, hits mostly inhibitors | 3.4% of 340,000 active | AID 651820; further: potency means the concentration at half of the fitted maximal effect; on the % scale 0 is the no-effect control and ±100 the full control effect
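Luciferase read-out (15 sec integration) after a 15 min room-temperature substrate step quantifies HCVcc-Cre infection. Cells, 1,000 per well, had compound added 4 h post-plating, then virus at ~0.5 moi, and were cultured 44 h.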
HCMV inh = inhibitors of human cytomegalovirus; HFF cells, HCMV-luciferase reporter, 72 h; stronger effect = lower value; activity change, negative = inhibition, % at 57.5 µM; 4.5% of 410,000 active; AID 1259415; in the data active means activity change below about -60%; inconclusive means no clear call, values can overlap the other calls; inactive means above about -39%; further: on the % scale 0 is the no-effect control and ±100 the full control effect
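HFF cells seeded 16 h at 37C, treated with compounds, infected with luciferase-reporter HCMV at MOI 1 PFU/cell; luciferase read at 72 h post infection, normalized to buffer-only and Salinomycin controls.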
Sm TGR inh = S. mansoni TGR enzyme inhibition; Q962Y6; purified TGR, DTNB reduction, TNB absorbance 405 nm; Potency, µM (titrated, usually from 114 µM), for inactives: at the top dose activity change, negative = inhibition, hits mostly inhibitors; 3% of 360,000 active; AID 485364; further: potency means the concentration at half of the fitted maximal effect; on the % scale 0 is the no-effect control and ±100 the full control effect; nearly all actives have a fitted effect of over 60% in size
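Kinetic colorimetric format: TGR-catalysed, NADPH-driven DTNB reduction monitored via TNB absorbance. Enzyme dispensed at 20 nM; compound exposure 15 min at room temperature before reaction start.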
Pf growth 48h = P. falciparum growth inhibition at 48 hours (one generation). P. falciparum luciferase growth in erythrocytes, 48 h. Potency, µM (top dose mostly 28.7 µM), for the others: at the highest dose activity change, negative = inhibition, hits mostly inhibitors. 5.9% of 310,000 active; further: potency means the concentration at half of the fitted maximal effect; on the % scale 0 is the no-effect control and ±100 the full control effect
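First compound was added to culture medium, then infected red cells at 0.1% parasitemia and 2% hematocrit (final). After incubation at 37 C under 5% CO2, luciferase detection reagent was dispensed and light output recorded.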
SARS PLpro yeast = SARS-CoV PLP inhibition in yeast. S. cerevisiae expressing SARS-CoV PLpro, growth rescue. Potency, µM (highest dose often 32.9 µM), for the others: at the highest dose activity, positive = growth rescue, usual class: activators. 0.19% of 330,000 active; calls by dose curve; further: potency means the concentration at half of the fitted maximal effect; 0% is about no effect; nearly all actives have a fitted effect of over 55% in size
Pf growth 96h = P. falciparum growth inhibition at 96 hour, primary screen for plastid delayed-death inhibitors; P. falciparum luciferase reporter growth, 96 h; Potency, µM (highest dose often 28.7 µM), inactives show at the highest dose activity change, negative = inhibition, hits mostly inhibitors; 6.9% of 320,000 active; AID 504834; further: potency means the concentration at half of the fitted maximal effect; on the % scale 0 is the no-effect control and ±100 the full control effect
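Erythrocytes infected with luciferase-expressing P. falciparum were dispensed at 2% hematocrit and 0.05% parasitemia (final), then incubated with compounds 96 hours at 37 C in 5% CO2. Luminescence after detection reagent addition reported growth.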
* hit, by the source's call; ? = inconclusive; · = no result shown; [ ] = remark or other dose. Unless noted, the call rests on the fitted dose curve; in most records, active means well fitted curve in the direction sought with a large enough effect; inconclusive means small, poorly fitted or top-dose-only effect, or another doubt; inactive means no such curve, though single readings can be large; an effect the other way counts as inactive or inconclusive.

SMILES	HCV inh	HCMV inh	Sm TGR inh	Pf growth 48h	SARS PLpro yeast	Pf growth 96h
NC(=O)c1ccc(N=Cc2c(O)n(Cc3ccco3)c(=O)[nH]c2=O)cc1	17%	0	40µM*	74%	0%	22%
CCN(CC)S(=O)(=O)c1cccc(NC(=O)c2ccc(-n3nc(C)cc3C)cc2)c1	2.5µM*	-83*	3%	?	7%	?
COC(=O)C[C@@H]1C[C@@H]2c3cc(NC(=O)Cc4ccncc4)ccc3O[C@@H]2[C@@H](CO)O1	·	12	·	·	·	·
Cc1ccc(S(=O)(=O)Nc2ccc(O)c3ccccc23)c(C)c1	?	?	8.9µM*	2%[0.00184 µM]	-6%	23%
Cc1[nH]nc(SCC(=O)NC2CCCCC2)c1[N+](=O)[O-]	24%	-5	-1%	76%	2%	?
COc1cc(C(=O)COC(=O)c2cc([N+](=O)[O-])ccc2N2CCOCC2)ccc1OC(F)F	1.1µM*	-3	-20%	?	-2%	?
O=C(O)CCc1ccc(-c2ccccc2)n1CC1CCCO1 (stereo not given)	20%	23	0%	1%	-3%	·
COCCn1c(C)cc(C(=O)COC(=O)c2ccc(Cl)c(S(N)(=O)=O)c2)c1C	0%[8.37 µM]	-21	-1%	-65%	1%	120%
CCOC(=O)c1c(C)n(CC(O)c2ccccc2)c2ccc(O)cc12 (stereo not given)	?	-7	-37%	12µM*	3%	12µM*
CC(=O)c1cc2c(cc1NC(=O)CN(C)S(=O)(=O)c1cccs1)OCO2	?	-14	·	·	4%	·
O=C(CN1C=NS(=O)(=O)c2ccccc21)Nc1ccc(F)cc1	·	-1	8%	·	·	·
COC(=O)CSc1nnc2n(-c3ccc(OC)cc3)c(=O)c3c4c(sc3n12)CCCCC4	3%	-31	-3%	-21%	2%	·
COc1ccc(C(Nc2ccccn2)c2ccc3ccc(C)nc3c2O)cc1C (stereo not given)	·	-11	0.71µM*	·	·	·
CCOC(=O)C1CCN(C(=O)CN(c2cc(OC)ccc2OC)S(=O)(=O)c2ccccc2)CC1	9%	7	-26%	13µM*	-2%	?
CCCC(=O)Nc1ccc(C=C(C(C)=O)C(C)=O)cc1	17%	44	?	?	-3%	?
O=C(Nc1ccccc1C(=O)O)/C(=C/c1ccc(Cl)cc1Cl)NC(=O)c1ccco1	16%	-22	-14%	11%	3%	?
CCc1cccc(C)c1NC(=O)C(C)Sc1nc2c(c(=O)[nH]1)CCCC2 (stereo not given)	·	-2	-8%	·	·	·
CC(C)CCn1c(COc2ccccc2)nn(CCC#N)c1=S	-6%	-12	-13%	-5%	-1%	1%
CCOC(=O)C1=C(COC(=O)Cc2ccc(Cl)cc2)NC(=O)NC1C (stereo not given)	8%	-73*	-7%	-20%	-2%	-14%
Cc1oc(-c2ccc(C(=O)Nc3cc(F)ccc3F)cc2)nc1COc1ccccc1	·	-34	0%	·	·	·
CCOC(=O)C1CCCN(C(=O)c2cccc(S(=O)(=O)N(C)c3c(C)n(C)n(-c4ccccc4)c3=O)c2)C1 (stereo not given)	6%	-99*	-15%	-4%	-6%	-5%
O=Cc1cn(-c2ccccc2)nc1-c1cccc([N+](=O)[O-])c1	·	-1	·	·	·	·
CC1CCN(C(=S)Nc2ccc(SC(F)F)cc2)CC1	?	-37	-2%	107%	18%	217%
O=C(c1ccc(NS(=O)(=O)c2cccc(F)c2)cc1)N1CCCC1	19%	-12	-13%	0%	-1%	4%
COc1ccc(-n2c(CSc3ccc(Cl)cc3)n[nH]c2=S)cc1	·	-1	·	·	·	·
SMILES	HCV inh	HCMV inh	Sm TGR inh	Pf growth 48h	SARS PLpro yeast	Pf growth 96h
Cc1ccc(CNC(=O)CN2N=C(c3ccccc3)CCC2=O)cc1	·	12	0%	·	·	·
O=[N+]([O-])c1ccc2c(c1)Cc1cc(F)ccc1-2	-16%	-94*	·	·	·	·
O=C(OCc1ccccc1)c1ccc(-c2nnn(Cc3ccccc3F)n2)cc1	·	5	-4%	·	·	·
O=[N+]([O-])c1cc(-c2ccc(/C=N/n3cnnc3)o2)ccc1Cl	-14%	?	-23%	2%	-1%	?
CC1CN(CC(=O)Nc2cccc(C(=O)Nc3cccc(C(F)(F)F)c3)c2)CC(C)O1 (stereo not given)	?	-27	1%	·	-18%	0.15µM*
O=C(CN1CCN(c2ccccn2)CC1)N(c1ccccc1)c1ccc2ccccc2c1	-14%	?	5%	12µM*	-7%	5.2µM*
CCCCCC(=O)Nc1cccc(C2=NOC3(C2)C[C@H](C(N)=O)N(C(=O)[C@H]2CCC(=O)N2)C3)c1 (stereo not given in full)	10%[8.37 µM]	-6	0%	40%	0%	57%
Cc1ccc(NC(=O)COC(=O)C(NS(=O)(=O)c2ccc(Cl)cc2)C(C)O)c(Br)c1 (stereo not given)	-10%	-1	-16%	21%	?	?
Cc1ccc(C(=O)Nc2ccc(SC(F)F)cc2)s1	?	-15	-1%	115%	-5%	-14%
Cc1cccc(NC(=O)c2sc(-n3nc(C)c(CCC(C)C)c3C)nc2C)c1	·	-20	3%	·	·	·
COc1ccc(S(=O)(=O)NCc2ccco2)cc1-c1nnc2c3ccccc3c(C)nn12	-2%	-6	56µM*	12µM*	2%	?
CC(C)C(=O)NCCSc1c[nH]c2ccccc12	4%	23	-7%	2%	2%	12µM*
COc1ccc(N2C3=C(CC4=C2CCCC4=O)C(=O)CCC3)cc1	?	?	40µM*	?	4%	12µM*
Cc1cc(N2CCCC2=O)ccc1S(=O)(=O)NC1CCCCC1	-14%	-23	4%	-12%	3%	42%
O=C(CSc1ccc(-c2nc3ccccc3[nH]2)cn1)N1CCN(C(=O)c2ccco2)CC1	-26%	-26	?	13µM*	11%	1%
O=C(NCCNc1ccc([N+](=O)[O-])cc1)c1ccco1	7%	-8	-6%	-1%	-1%	?
CC(=O)Nc1ccc(Sc2ncccc2C(=O)Nc2ccc(OC(F)(F)F)cc2)cn1	?	-13	4%	13µM*	6%	?
CC1CC(C)CN(C(=O)COC(=O)c2ccc3c(c2)OCCO3)C1 (stereo not given)	14%	3	·	·	0%	·
COc1cccc(CN(CC(=O)NCc2ccco2)C(=O)CNS(=O)(=O)c2ccccc2)c1	13%	-61*	-21%	-11%	1%	-3%
Cc1sc2nc3ccc(NCc4ccco4)nn3c(=O)c2c1C	-13%	23	35µM*	3%	-25%	-3%
CCOc1ccc(S(=O)(=O)N2CCOCC2)cc1NC(=O)CN1C(=O)NC(C)(c2ccccc2)C1=O (stereo not given)	8%	-24	5%	?	2%	?

Compound activity deposited in PubChem by National Center for Advancing Translational Sciences (NCATS).
